Bioassay records from PubChem.
In the library only some 6.8% were active in any assay of this set; here they are far more common.
C diff HTS: C. difficile growth inhibitors, primary screen, HTS; Clostridium difficile clinical isolate growth, OD600, 24 h; hits give low values; growth activity, negative = inhibition, % at 16 µg/mL (by protocol); 86,000 tested, 0.25% active; AID 1259249, 2017;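 active = mean growth activity at or below -80% and every replicate also at or below -80%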;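 note: 0% = DMSO wells and -100% = levofloxacin 16 µg/mL wells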
Tcruzi prolif: T. cruzi intracellular proliferation inhibitors, primary screen, cell-based, beta-gal Tulahuen parasites, NIH3T3 host, luminescence. T. cruzi beta-gal in NIH3T3, GalScreen luminescence, 90 h. inhibition, % at 8.34 µM. 77,000 tested, 5.9% active. AID 624255, 2012;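 active = mean inhibition above about 93%, with at least 55% of replicates each passing it, limit read from the data, passing the limit was not always enough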
Pf Dd2 inh: P. falciparum Dd2 growth inhibitors, primary screen, SYBR Green fluorescence, single dose replicates. 72 h; hits give low values. activity change, % at 10 µM. 94,000 tested, 2.3% active. AID 1159554, 2015; in the data active = activity change below about -80%
* = called active by the depositor; . = no result shown; ! = not active in a repeat.

SMILES	C diff HTS	Tcruzi prolif	Pf Dd2 inh
CC=Cc1ccc2n(c1=O)C[C@H]1[C@H](CO)[C@@H](C(=O)Nc3ccc(-c4ccccc4)cc3)N(C)[C@@H]21 (mixture of isomers)	18	90	.
C[C@H](CO)N1C[C@H](C)[C@H](CN(C)Cc2ccc(Oc3ccccc3)cc2)Oc2ccc(NS(=O)(=O)c3ccc(Cl)cc3)cc2CC1=O	62	29	-87*
CN(C)C(=O)c1ccc(-c2ccc([C@@H]3[C@@H](CO)N4CCCCN(Cc5cccnc5)C[C@H]34)cc2)cc1	7	12	4
CN1C(=O)c2cc(NC(=O)Nc3cccc(Cl)c3)ccc2OC[C@H]2O[C@H](CC(=O)O)CC[C@H]21	2	-77	-1
CNC[C@@H]1OCCCC[C@H](C)Oc2ccc(NS(C)(=O)=O)cc2C(=O)N([C@H](C)CO)C[C@@H]1C	-2	-1	11
O=C(N[C@H]1CC[C@@H](CCNC(=O)c2ccccc2F)O[C@H]1CO)c1ccc2c(c1)OCO2	-1	.	-6
C[C@@H]1CN([C@@H](C)CO)C(=O)Cc2cc(NC(=O)c3ccncc3)ccc2O[C@@H]1CN(C)C	-4	.	6
C[C@H]1CCCCO[C@H](CN(C)Cc2ccc(Cl)c(Cl)c2)[C@@H](C)CN([C@@H](C)CO)C(=O)c2cc(NC(=O)Cc3ccccc3)ccc2O1	7	68	-85*
C[C@H]1CN([C@@H](C)CO)C(=O)c2cc(NC(=O)CCCN(C)C)ccc2O[C@@H]1CN(C)C	-1	.	23
C[C@H](CO)N1C[C@H](C)[C@H](CN(C)Cc2ccc(-c3ccccc3)cc2)Oc2ccc(NC(=O)CCCCCC(=O)Nc3ccccc3N)cc2CC1=O	-5	36	-83*
C[C@@H]1CN([C@@H](C)CO)C(=O)c2cccc(NC(=O)Nc3ccc(C(F)(F)F)cc3)c2O[C@@H]1CN(C)Cc1ccccc1	-98*	29	-26
C[C@@H]1CCCCO[C@H](CN(C)CC2CCCCC2)[C@H](C)CN([C@@H](C)CO)C(=O)c2cc(NS(C)(=O)=O)ccc2O1	2	-42	.
O=C(C[C@H]1CC[C@@H](NS(=O)(=O)c2ccc(F)cc2)[C@@H](CO)O1)N1CCc2ccccc2C1	-1	-10	20
Cc1ccccc1-c1ccc(C2[C@H]3CNC[C@@H]2N3C(=O)Nc2ccc(C(F)(F)F)cc2)cc1 (stereo partly specified)	-96*	.	14
COc1ccc2c3c([nH]c2c1)[C@H](CO)N(Cc1nccs1)CC31CCN(Cc2nccs2)CC1	.	.	10
C[C@@H]1CCCCO[C@@H](CN(C)C(=O)C2CCCCC2)[C@@H](C)CN([C@H](C)CO)C(=O)c2cc(NC(=O)Nc3ccc(F)cc3)ccc2O1	10	12	-49
COc1ccc(S(=O)(=O)N2CC[C@@H]3[C@H]2c2cc(-c4ccc(C#N)cc4)ccc2N[C@@H]3CO)cc1	3	89	-91*
O=C(C[C@H]1CC[C@H](NC(=O)Nc2ccccc2F)[C@@H](CO)O1)NCc1ccc(Cl)cc1	6	31	-9
CO[C@@H]1CN(C)C(=O)c2cc(NC(=O)Nc3ccc(Cl)c(Cl)c3)ccc2OC[C@H](C)NC[C@H]1C	-98*	-61	-77
COc1ccc2c3c(n(C)c2c1)[C@H](CO)N(C(=O)Nc1ccc(F)cc1)CC31CN(C(=O)c2ccc3c(c2)OCO3)C1	3	.	-89*
COc1ccc(C#Cc2cnc3c(c2)C(=O)N([C@H](C)CO)C[C@H](C)[C@H](CN(C)S(=O)(=O)c2ccccc2)O3)cc1OC	5	30	-76
C[C@H](CO)N1C[C@H](C)[C@@H](CN(C)S(C)(=O)=O)Oc2ccc(NC(=O)Nc3ccc(C(F)(F)F)cc3)cc2CC1=O	.	-20	-9
COc1cccc(S(=O)(=O)N(C)C[C@H]2Oc3ncc(C#CC(C)C)cc3C(=O)N([C@H](C)CO)C[C@@H]2C)c1	-11	65	-72
C[C@@H]1CN([C@H](C)CO)C(=O)c2cccc(NC(=O)c3ccc(-c4nccs4)cc3)c2O[C@@H]1CN(C)Cc1ccc(C(=O)Nc2ccccc2N)cc1	1	90	-91*
C[C@H](CO)N1C[C@H](C)[C@@H](CN(C)S(C)(=O)=O)Oc2ccc(NC(=O)Cn3cnnn3)cc2CC1=O	-10	-26	30
SMILES	C diff HTS	Tcruzi prolif	Pf Dd2 inh
C[C@H](CO)N1C[C@H](C)[C@H](CN(C)S(=O)(=O)c2ccc(F)cc2)OCc2ccccc2-c2c(n(C)c3ccccc23)C1=O	.	84	-87*
COc1cccc(-c2ccc([C@@H]3[C@H]4CN(C(=O)NC(C)C)CC(=O)N4[C@H]3CO)cc2)c1	-2	.	1
CCNC(=O)[C@@H]1[C@@H](CO)[C@@H]2Cn3c(ccc(C4=CCCCC4)c3=O)[C@@H]2N1C(=O)c1cnccn1	-4	82	-42
COc1ccc(CN(C)C[C@@H]2Oc3c(NC(=O)CCCCCC(=O)Nc4ccccc4N)cccc3C(=O)N([C@@H](C)CO)C[C@H]2C)cc1	-3	.	-90*
COc1ccccc1NC(=O)N1CCCCN2[C@H](CO)[C@H](c3ccc(-c4ccc(C)cc4)cc3)[C@@H]2C1	-5	87	-11
COc1ccc(C#Cc2cnc3c(c2)C(=O)N([C@H](C)CO)C[C@H](C)[C@H](CN(C)S(=O)(=O)c2cccs2)O3)cc1OC	.	77	-84*!
COc1ccccc1-c1ccc([C@@H]2[C@@H](CO)N(C(=O)C3CCC3)[C@H]2C#N)cc1	8	33	-16
COc1ccc2c3c([nH]c2c1)[C@H](CO)N(C(=O)c1ccccc1)CC31CCN(C(=O)NC(C)C)CC1	-8	.	-3
O=C(C[C@H]1CC[C@H]2NC[C@@H](O)COC[C@@H]2O1)NCCN1CCCCC1	9	-42	2
COCC(=O)N1C[C@H](C)[C@@H](OC)CN(C)C(=O)c2cc(NC(=O)c3cc(C)on3)ccc2OC[C@@H]1C	.	-28	11
COc1ccc(NC(=O)N(C)C[C@H]2OCCCC[C@@H](C)Oc3ccc(NC(=O)Nc4ccc(C(F)(F)F)cc4)cc3C(=O)N([C@@H](C)CO)C[C@@H]2C)cc1	1	83	-84*
CC=Cc1ccc2n(c1=O)C[C@H]1[C@H](CO)[C@@H](C(=O)Nc3ccc(-c4ccccc4)cc3)N(C(C)=O)[C@@H]21 (mixture of isomers)	9	-1	8
C[C@@H]1CN([C@H](C)CO)C(=O)Cc2cc(NC(=O)Nc3ccccc3)ccc2O[C@H]1CN(C)C(=O)Nc1ccc(F)cc1	-1	18	10
C[C@@H]1CN([C@H](C)CO)C(=O)c2c(c3ccccc3n2C)-c2ccccc2CO[C@@H]1CN(C)C(=O)[C@H](C)c1ccccc1	-9	.	-91*
O=C(C[C@@H]1CC[C@H](NC(=O)CC2CC2)[C@@H](CO)O1)NCc1ccc(-c2ccccc2)cc1	-7	-16	12
